According to ChEMBL document CHEMBL1961873, “Compounds: GSK PKIS; Assays: Nanosyn kinase panel” (2012):

Columns and labels:
[1] = biological target: T1, Mitogen-activated protein kinase 12 (Homo sapiens) (UniProt P53778); conditions: at 1 µM;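 further: values are averaged p38gamma kinase inhibition readings, compounds tested at 1 µM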
T1 sequence (whole entry): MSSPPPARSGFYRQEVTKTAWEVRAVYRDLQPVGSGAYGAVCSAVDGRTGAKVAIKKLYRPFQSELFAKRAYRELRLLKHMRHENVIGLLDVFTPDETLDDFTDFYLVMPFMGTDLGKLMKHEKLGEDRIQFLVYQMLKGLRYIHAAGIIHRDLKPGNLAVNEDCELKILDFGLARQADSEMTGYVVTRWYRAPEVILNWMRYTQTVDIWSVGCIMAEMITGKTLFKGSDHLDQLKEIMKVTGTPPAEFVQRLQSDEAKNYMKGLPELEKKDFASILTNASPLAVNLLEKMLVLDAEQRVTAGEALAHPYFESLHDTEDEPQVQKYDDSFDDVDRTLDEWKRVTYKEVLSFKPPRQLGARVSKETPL

[2] = biological target: SRSF protein kinase 1 (Homo sapiens) (UniProt Q96SB4); conditions: at 0.1 µM
[3] = biological target: SRSF protein kinase 1 (Homo sapiens) (UniProt Q96SB4); conditions: at 1 µM
[4] = biological target: Phosphatidylinositol 4,5-bisphosphate 3-kinase catalytic subunit alpha isoform (Homo sapiens) (UniProt P42336); conditions: at 0.1 µM
[5] = biological target: Phosphatidylinositol 4,5-bisphosphate 3-kinase catalytic subunit alpha isoform (Homo sapiens) (UniProt P42336); conditions: at 1 µM
[6] = biological target: T2, Phosphatidylinositol 4,5-bisphosphate 3-kinase catalytic subunit delta isoform (Homo sapiens) (UniProt O00329); conditions: at 0.1 µM
T2 sequence (whole entry): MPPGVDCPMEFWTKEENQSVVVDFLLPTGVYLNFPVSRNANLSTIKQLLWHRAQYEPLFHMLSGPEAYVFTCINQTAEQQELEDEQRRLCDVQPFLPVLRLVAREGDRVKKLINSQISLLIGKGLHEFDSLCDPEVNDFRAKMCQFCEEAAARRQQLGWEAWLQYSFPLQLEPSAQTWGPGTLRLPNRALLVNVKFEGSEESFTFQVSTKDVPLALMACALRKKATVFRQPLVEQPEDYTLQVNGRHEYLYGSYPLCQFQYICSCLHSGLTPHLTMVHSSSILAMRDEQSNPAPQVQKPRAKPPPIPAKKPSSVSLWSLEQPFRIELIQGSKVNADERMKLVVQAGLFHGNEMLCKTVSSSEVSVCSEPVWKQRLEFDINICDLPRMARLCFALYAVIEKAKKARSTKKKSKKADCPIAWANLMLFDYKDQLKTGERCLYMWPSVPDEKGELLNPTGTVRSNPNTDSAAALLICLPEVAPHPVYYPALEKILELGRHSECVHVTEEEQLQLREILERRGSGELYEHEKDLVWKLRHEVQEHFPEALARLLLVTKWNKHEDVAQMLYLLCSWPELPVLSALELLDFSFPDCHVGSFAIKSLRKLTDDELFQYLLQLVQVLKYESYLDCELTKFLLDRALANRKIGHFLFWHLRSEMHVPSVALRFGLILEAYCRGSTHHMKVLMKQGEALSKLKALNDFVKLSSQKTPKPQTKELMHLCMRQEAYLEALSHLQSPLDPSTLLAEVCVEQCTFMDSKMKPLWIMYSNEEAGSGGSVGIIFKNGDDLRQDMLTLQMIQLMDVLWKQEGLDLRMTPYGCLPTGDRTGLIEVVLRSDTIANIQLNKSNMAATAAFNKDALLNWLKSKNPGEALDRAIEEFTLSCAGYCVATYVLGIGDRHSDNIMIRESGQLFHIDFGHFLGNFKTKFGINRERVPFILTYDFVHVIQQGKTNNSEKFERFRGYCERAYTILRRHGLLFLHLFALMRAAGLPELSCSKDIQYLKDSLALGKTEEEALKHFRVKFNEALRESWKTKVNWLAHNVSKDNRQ

[7] = biological target: T2, Phosphatidylinositol 4,5-bisphosphate 3-kinase catalytic subunit delta isoform (Homo sapiens); conditions: at 1 µM
[8] = biological target: Phosphatidylinositol 4-kinase beta (Homo sapiens) (UniProt Q9UBF8); conditions: at 0.1 µM
[9] = biological target: Phosphatidylinositol 4-kinase beta (Homo sapiens) (UniProt Q9UBF8); conditions: at 1 µM
[10] = biological target: Sphingosine kinase 1 (Homo sapiens) (UniProt Q9NYA1); conditions: at 0.1 µM
[11] = biological target: Sphingosine kinase 1 (Homo sapiens) (UniProt Q9NYA1); conditions: at 1 µM
[12] = biological target: T3, Sphingosine kinase 2 (Homo sapiens) (UniProt Q9NRA0); conditions: at 0.1 µM
T3 sequence (whole entry): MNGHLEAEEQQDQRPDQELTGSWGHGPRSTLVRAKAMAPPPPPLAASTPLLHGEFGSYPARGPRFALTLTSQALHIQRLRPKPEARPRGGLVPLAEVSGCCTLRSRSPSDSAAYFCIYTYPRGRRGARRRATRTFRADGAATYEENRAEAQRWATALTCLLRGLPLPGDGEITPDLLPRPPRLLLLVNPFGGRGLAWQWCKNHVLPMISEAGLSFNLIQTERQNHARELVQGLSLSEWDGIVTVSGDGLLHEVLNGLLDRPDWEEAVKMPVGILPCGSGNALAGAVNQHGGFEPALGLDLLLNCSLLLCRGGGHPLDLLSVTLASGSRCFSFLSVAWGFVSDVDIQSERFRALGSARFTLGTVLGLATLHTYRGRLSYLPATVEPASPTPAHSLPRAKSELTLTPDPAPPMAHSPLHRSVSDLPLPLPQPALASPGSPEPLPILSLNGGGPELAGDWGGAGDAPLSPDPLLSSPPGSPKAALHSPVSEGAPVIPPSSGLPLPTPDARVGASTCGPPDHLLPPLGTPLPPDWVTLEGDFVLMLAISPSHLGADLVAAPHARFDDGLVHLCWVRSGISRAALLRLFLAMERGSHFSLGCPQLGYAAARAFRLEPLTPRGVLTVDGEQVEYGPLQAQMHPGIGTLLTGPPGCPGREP

[13] = biological target: T3, Sphingosine kinase 2 (Homo sapiens); conditions: at 1 µM
[14] = biological target: Casein kinase II subunit alpha (Homo sapiens) (UniProt P68400); conditions: at 0.1 µM
[15] = biological target: Casein kinase II subunit alpha (Homo sapiens) (UniProt P68400); conditions: at 1 µM
[16] = biological target: T4, Inhibitor of nuclear factor kappa-B kinase subunit alpha (Homo sapiens) (UniProt O15111); conditions: at 0.1 µM
T4 sequence (whole entry): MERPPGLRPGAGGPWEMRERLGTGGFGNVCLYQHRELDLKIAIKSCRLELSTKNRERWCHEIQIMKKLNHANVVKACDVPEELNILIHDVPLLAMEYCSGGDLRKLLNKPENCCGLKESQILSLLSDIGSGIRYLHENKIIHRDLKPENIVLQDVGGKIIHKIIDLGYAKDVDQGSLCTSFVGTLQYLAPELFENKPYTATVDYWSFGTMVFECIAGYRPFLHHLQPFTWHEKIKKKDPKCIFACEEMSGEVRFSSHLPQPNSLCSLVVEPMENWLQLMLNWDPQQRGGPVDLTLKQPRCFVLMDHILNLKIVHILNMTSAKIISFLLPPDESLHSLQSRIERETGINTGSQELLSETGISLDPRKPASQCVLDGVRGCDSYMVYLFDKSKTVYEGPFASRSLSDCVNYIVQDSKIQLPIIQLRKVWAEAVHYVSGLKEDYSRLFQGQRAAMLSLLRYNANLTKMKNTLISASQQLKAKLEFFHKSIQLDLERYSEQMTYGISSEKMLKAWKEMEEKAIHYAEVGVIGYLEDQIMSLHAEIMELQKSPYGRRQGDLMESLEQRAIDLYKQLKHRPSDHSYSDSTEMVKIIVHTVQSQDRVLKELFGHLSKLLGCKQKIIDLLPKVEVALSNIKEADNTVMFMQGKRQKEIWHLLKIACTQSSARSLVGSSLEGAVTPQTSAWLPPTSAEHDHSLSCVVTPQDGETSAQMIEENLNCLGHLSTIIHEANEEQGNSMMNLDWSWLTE

[17] = biological target: T4, Inhibitor of nuclear factor kappa-B kinase subunit alpha (Homo sapiens); conditions: at 1 µM
[18] = biological target: T5, Inhibitor of nuclear factor kappa-B kinase subunit beta (Homo sapiens) (UniProt O14920); conditions: at 0.1 µM
T5 sequence (whole entry): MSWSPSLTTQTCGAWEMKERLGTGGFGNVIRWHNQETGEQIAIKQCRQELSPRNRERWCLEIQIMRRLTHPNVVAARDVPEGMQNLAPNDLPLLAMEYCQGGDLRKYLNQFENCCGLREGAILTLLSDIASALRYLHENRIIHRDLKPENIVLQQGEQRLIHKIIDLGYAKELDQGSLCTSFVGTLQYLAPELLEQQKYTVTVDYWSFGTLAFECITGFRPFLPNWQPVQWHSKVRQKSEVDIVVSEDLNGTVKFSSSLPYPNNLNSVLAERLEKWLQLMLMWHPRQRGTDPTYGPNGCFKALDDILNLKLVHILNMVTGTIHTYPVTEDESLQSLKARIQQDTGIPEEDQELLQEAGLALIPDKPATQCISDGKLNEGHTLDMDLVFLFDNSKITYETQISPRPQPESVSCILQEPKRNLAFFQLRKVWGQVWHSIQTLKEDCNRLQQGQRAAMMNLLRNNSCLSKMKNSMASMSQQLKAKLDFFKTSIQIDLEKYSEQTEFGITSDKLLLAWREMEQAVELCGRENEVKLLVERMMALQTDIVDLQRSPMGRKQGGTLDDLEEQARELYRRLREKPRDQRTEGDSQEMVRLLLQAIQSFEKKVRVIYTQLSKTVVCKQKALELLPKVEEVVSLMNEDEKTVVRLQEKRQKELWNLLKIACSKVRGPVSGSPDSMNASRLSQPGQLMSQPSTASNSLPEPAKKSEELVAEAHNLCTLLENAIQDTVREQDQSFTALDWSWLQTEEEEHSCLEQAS

[19] = biological target: T5, Inhibitor of nuclear factor kappa-B kinase subunit beta (Homo sapiens); conditions: at 1 µM
[20] = biological target: T6, Inhibitor of nuclear factor kappa-B kinase subunit epsilon (Homo sapiens) (UniProt Q14164); conditions: at 0.1 µM;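 further: mean inhibition of IKKε reported, from the GSK PKIS dataset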
T6 sequence (whole entry): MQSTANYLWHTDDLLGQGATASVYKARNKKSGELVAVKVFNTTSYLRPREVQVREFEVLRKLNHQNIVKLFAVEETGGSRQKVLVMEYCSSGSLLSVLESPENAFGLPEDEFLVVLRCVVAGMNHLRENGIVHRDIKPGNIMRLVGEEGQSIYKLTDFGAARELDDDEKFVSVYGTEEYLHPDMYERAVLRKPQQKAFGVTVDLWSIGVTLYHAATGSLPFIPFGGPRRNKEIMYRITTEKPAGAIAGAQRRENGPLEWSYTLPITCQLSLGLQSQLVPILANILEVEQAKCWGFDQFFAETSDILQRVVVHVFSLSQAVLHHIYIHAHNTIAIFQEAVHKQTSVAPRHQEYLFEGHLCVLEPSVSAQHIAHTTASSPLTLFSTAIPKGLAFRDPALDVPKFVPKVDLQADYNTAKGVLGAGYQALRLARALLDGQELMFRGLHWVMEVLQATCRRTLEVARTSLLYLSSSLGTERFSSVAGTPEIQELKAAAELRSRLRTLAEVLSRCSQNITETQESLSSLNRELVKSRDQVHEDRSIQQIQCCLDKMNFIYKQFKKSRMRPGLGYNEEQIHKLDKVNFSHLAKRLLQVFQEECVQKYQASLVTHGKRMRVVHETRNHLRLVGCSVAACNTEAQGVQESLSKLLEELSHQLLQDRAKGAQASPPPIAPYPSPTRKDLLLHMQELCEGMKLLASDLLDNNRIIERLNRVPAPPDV

Sequence of Sphingosine kinase 1 (Homo sapiens) (Q9NYA1 whole entry): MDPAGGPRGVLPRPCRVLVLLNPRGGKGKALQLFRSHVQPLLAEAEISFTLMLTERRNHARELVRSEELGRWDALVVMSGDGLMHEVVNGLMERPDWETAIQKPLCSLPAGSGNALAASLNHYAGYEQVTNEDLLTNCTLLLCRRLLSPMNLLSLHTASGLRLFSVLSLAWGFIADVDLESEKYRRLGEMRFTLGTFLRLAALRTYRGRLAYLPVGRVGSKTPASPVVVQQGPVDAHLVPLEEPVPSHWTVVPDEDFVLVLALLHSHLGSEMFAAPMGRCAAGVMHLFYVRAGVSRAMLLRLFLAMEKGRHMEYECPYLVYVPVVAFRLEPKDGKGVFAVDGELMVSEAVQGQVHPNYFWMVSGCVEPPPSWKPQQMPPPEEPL
Sequence of Casein kinase II subunit alpha (Homo sapiens) (P68400 whole entry, looked up): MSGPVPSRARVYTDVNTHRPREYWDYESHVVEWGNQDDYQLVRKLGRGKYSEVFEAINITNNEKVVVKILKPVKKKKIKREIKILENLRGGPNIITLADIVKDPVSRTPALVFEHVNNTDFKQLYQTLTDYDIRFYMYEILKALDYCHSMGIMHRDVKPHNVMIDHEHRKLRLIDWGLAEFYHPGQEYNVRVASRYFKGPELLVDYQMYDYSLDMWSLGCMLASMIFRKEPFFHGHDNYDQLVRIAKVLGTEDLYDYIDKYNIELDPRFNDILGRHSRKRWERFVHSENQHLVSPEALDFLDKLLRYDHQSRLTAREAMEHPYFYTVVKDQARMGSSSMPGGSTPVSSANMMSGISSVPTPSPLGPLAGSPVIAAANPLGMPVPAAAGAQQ
Sequence of SRSF protein kinase 1 (Homo sapiens) (Q96SB4 whole entry, canonical isoform): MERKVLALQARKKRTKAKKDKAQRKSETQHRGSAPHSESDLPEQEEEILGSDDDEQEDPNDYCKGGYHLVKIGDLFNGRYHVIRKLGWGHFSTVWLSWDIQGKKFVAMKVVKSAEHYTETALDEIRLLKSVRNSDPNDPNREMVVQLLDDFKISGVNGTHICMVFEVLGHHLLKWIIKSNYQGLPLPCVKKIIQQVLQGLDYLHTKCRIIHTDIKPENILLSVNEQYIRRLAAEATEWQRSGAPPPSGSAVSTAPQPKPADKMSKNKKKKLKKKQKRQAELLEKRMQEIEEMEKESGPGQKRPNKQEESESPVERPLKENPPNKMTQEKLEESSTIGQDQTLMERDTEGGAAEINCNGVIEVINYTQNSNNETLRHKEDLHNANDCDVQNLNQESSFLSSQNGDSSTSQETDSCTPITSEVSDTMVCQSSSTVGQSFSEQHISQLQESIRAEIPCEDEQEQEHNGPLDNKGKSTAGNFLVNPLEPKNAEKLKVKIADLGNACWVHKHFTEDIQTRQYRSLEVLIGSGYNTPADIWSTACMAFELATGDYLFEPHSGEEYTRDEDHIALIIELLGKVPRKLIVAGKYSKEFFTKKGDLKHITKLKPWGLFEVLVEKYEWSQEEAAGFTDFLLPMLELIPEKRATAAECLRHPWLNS
Sequence of Phosphatidylinositol 4-kinase beta (Homo sapiens) (Q9UBF8 2-816 limits assumed): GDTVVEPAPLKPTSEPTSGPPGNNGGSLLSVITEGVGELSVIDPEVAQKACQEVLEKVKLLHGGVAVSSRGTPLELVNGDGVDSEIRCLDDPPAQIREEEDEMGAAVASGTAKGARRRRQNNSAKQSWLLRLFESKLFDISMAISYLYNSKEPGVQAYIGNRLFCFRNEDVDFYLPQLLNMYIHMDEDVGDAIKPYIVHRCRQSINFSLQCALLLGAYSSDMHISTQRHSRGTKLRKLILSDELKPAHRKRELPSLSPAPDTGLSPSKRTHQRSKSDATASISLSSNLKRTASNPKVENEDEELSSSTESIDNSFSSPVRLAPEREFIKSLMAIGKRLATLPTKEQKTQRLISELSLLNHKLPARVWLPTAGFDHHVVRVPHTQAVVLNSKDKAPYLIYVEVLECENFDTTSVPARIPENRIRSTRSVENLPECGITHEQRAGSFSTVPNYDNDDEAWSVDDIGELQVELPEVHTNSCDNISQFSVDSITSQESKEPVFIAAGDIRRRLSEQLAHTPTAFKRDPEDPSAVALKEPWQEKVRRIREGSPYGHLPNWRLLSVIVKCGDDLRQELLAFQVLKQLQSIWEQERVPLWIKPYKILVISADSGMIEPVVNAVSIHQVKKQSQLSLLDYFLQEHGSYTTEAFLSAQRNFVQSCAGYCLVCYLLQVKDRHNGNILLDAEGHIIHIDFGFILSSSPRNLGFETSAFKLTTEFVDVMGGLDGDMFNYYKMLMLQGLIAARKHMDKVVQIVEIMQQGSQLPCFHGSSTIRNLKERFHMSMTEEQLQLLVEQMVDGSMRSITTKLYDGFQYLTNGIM
Sequence of Phosphatidylinositol 4,5-bisphosphate 3-kinase catalytic subunit alpha isoform (Homo sapiens) (P42336 whole entry, canonical isoform): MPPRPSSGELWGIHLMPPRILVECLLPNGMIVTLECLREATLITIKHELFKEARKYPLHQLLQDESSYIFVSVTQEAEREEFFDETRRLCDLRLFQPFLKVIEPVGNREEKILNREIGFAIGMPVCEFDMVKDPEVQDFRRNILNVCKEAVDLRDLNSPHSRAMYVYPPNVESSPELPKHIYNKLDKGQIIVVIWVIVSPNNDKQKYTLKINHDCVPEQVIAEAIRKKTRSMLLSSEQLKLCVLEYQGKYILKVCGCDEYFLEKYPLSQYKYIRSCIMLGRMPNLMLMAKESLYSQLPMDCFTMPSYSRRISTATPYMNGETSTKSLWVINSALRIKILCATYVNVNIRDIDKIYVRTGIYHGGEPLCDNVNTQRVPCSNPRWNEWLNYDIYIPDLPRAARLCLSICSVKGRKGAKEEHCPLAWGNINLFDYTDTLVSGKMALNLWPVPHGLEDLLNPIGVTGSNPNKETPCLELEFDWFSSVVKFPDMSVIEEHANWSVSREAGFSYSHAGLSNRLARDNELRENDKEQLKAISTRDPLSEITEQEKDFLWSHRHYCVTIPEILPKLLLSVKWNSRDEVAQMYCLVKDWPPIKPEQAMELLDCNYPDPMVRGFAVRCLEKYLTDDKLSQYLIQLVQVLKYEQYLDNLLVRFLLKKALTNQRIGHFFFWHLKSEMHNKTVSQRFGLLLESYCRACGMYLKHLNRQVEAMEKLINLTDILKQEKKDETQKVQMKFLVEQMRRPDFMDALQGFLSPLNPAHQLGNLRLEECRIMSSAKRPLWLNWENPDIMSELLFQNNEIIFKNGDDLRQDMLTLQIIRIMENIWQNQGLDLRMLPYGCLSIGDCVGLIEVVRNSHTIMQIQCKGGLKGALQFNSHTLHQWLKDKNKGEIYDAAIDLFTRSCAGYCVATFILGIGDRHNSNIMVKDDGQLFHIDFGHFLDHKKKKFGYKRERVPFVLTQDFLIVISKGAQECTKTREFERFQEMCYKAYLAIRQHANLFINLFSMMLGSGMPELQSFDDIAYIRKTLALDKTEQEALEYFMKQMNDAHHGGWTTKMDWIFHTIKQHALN

Row | SMILES | inhibition [1] [%] | inhibition [2] [%] | inhibition [3] [%] | inhibition [4] [%] | inhibition [5] [%] | inhibition [6] [%] | inhibition [7] [%] | inhibition [8] [%] | inhibition [9] [%] | inhibition [10] [%] | inhibition [11] [%] | inhibition [12] [%] | inhibition [13] [%] | inhibition [14] [%] | inhibition [15] [%] | inhibition [16] [%] | inhibition [17] [%] | inhibition [18] [%] | inhibition [19] [%] | inhibition [20] [%]
1 | CN1CCC(n2cnc(-c3ccc(F)cc3)c2-c2ccnc(Nc3ccccc3)n2)CC1 | 9.03 | -1.25 | -1.27 | 1.36 | 1.8 | -0.07 | 4.79 | -0.93 | 1.36 | 1.77 | -6.88 | -0.42 | 0.78 | 3.62 | 8.56 | 6.78 | 1.62 | 2.83 | 3.93 | 3.59
2 | CCn1c(-c2nonc2N)nc2c(C#CC(C)(C)O)ncc(OC3CCNCC3)c21 | 3.11 | -3.24 | -2.54 | 2.27 | 1.82 | -0.02 | 0.63 | 4.47 | 0.66 | -1.2 | 4.1 | -2.62 | 0.82 | 5.58 | 2.13 | 3.92 | 0.96 | 4.3 | 5.45 | 79.5
3 | O=S(=O)(CCNCc1ccc(-c2ccc3ncnc(Nc4ccc(OCc5cccc(F)c5)c(Cl)c4)c3c2)o1)c1ccccc1 | 5.41 | -1.17 | -1.46 | 5.28 | 5.59 | 0.47 | 6.33 | -6.34 | -9.91 | 1.07 | -5.05 | -0.55 | 0.69 | 10.6 | 5.49 | 2.96 | -0.88 | 6.77 | 7.07 | 12
4 | COc1cccc(-n2ncc3c(N/N=C/c4ccc(F)cc4)ncnc32)c1 | 1.41 | -0.75 | 2.6 | 3.46 | 19.1 | 0.55 | 17.3 | -4.22 | -5.29 | 2.72 | -1.38 | -1.23 | 0.38 | 4.77 | 15.9 | 12.3 | 6.86 | 5.69 | 3.91 | 14.1
5 | CC(C)(CO)CNC(=O)c1ccc2c(c1)/C(=N/Nc1ccc(S(N)(=O)=O)cc1)C(=O)N2 | 0.79 | -1.95 | -1.91 | -2.03 | -1.12 | -0.73 | 2.18 | -1.03 | -0.32 | 0.09 | 0.62 | 0.34 | 0.16 | 2.49 | 23.5 | 4.85 | 3.43 | 3.25 | 0.5 | 14.3
6 | COc1ccc(CNC(=O)c2ccc(-c3cc(-c4nnc(C)o4)ccc3C)cc2)cc1 | 2.59 | 2.79 | 9.14 | 0.29 | -1.87 | -0.28 | -2.1 | 3.82 | 0.88 | 1.51 | -0.2 | 1.04 | 0.14 | 6.07 | 16.4 | 2 | 7.25 | 1.12 | 4.56 | 5.88
